Sampled rows, rich in hits. Any-hit rate of the full collection: about 19%.
TDP1 cell CPT: DT40-hTDP1 cell growth loss with CPT; 420,000 tested, 12% active; chicken DT40 Tdp1-/-;hTDP1 cells + 20 nM CPT, ATP luminescence, 48 h; Potency, µM (top dose mostly 46.2 µM), usual class: inhibitors; also: nearly all actives have a fitted effect of over 55% in size
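Chicken DT40 Tdp1-/- cells complemented with human TDP1, 400 cells/well, exposed to compounds plus 20 nM camptothecin for at least 48 h at 37 C; viability read as ATP content by CellTiter-Glo luminescence.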
HT1080 IDH1KD tx: toxicity to HT-1080 IDH1 knockdown cells (counter line). HT-1080 IDH1 knockdown viability, ATP luminescence, 48 h. Potency, µM (doses to about 46.1 µM), most hits filed as cytotoxic. 360,000 tested, 2% active. AID 686971
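Using the IDH1-knockdown HT-1080 line run in the same batch and compound series as the NT line, viability after 48 h at 37 °C was determined by CellTiter-Glo luminescence and expressed as % activity.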
IL-1B inflam inh: inflammasome signaling inhibition, IL-1 beta readout | 360,000 tested, 4.7% active | THP-1 LPS/ATP IL-1B secretion, AlphaLISA, 16 h; hits give low values | AID 743279 | activity change, % at 57.5 µM; in the data active = activity change below about -50%; inconclusive = mostly about -30% to -49%
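Secreted IL-1B measured by AlphaLISA bead assay after 16 h compound exposure of THP-1 cells; compounds (final up to 57.5 uM) added 1 h before LPS (250 ng/mL) and ATP (1.25 mM) stimulation; lower signal means less secretion.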
HT1080-NT tox: kills 2HG-producing HT-1080-NT fibrosarcoma cells; Potency, µM (top dose mostly 46.1 µM), most hits filed as cytotoxic; HT-1080-NT fibrosarcoma viability, CellTiter-Glo ATP luminescence, 48 h; 360,000 tested, 1.6% active;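 also: NT is the 2HG producing partner of a matched IDH1 knockdown line; nearly all actives have a fitted effect of over 55% in size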
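Toxicity toward the 2HG-producing NT line was scored as %Activity, normalised to DMSO and no-cell wells, from CellTiter-Glo luminescence after 48 hours' treatment.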
TDP1 cell noCPT: qHTS for Inhibitors of human tyrosyl-DNA phosphodiesterase 1 (TDP1): qHTS in cells in absence of CPT; DT40 Tdp1-/- hTDP1 cells, no CPT, ATP luminescence, 48 h; Potency, µM (titrated, usually from 46.2 µM), actives largely listed as inhibitors; 420,000 tested, 15% active; AID 686978, 2013; also: nearly all actives have a fitted effect of over 55% in size
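Seeded 400 DT40-hTDP1 cells/well (vehicle DMSO, no 20 nM CPT); pinned compounds; ≥48 hr at 37 °C; CellTiter-Glo luminescence as viability measure.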
Large screens that a line does not name were inactive. Unless noted, calls follow the shape of the dose curve; as a rule, active = well fitted curve in the direction sought with a large enough effect; inconclusive = small, poorly fitted or top-dose-only effect, or another doubt; inactive = no such curve, though single readings can be large; an effect the other way counts as inactive or inconclusive.

COCCNc1cc(C)nc2c(-c3ccccc3OC)c(C)nn12	none
O=C(NCc1cccc(C(F)(F)F)c1)C1CC2Cn3c(nc4ccccc43)C2N1Cc1ccccc1 (centres undefined)	TDP1 cell noCPT 13µM
CCN(c1cccc(C)c1)S(=O)(=O)c1cc2c3c(c1)CCN3C(=O)CC2	TDP1 cell CPT 29µM, TDP1 cell noCPT 15µM
Cc1cccc(CN2CCN(C3CN(Cc4cn(Cc5ccc(Cl)cc5)nn4)S(=O)(=O)C3)CC2)c1 (centres undefined)	TDP1 cell CPT 18µM, TDP1 cell noCPT 21µM
COc1ccc(CCNC(=O)C(=O)NCC2CCCN2S(=O)(=O)c2cc(C)ccc2C)cc1 (centres undefined)	TDP1 cell CPT inconclusive, TDP1 cell noCPT inconclusive
CCNC(=O)Nc1ccc(-n2nc(C)c(C(=O)OCC)c2C)nc1	TDP1 cell CPT 18.4µM, TDP1 cell noCPT inconclusive
O=C1CNC(=S)N1Cc1ccc(Cl)cc1	none
CCC(C(=O)Nc1cc(C)cc(C)n1)c1ccccc1 (centres undefined)	TDP1 cell noCPT inconclusive (no result: IL-1B inflam inh)
CN1/C(=C/C(=O)COC(=O)CN2C(=O)C3CC=CCC3C2=O)C(C)(C)c2ccccc21 (centres undefined)	TDP1 cell CPT inconclusive, TDP1 cell noCPT 16µM
O=C(c1ccc(N2CCN(C(=O)c3ccccc3)CC2)cc1)c1cccc(F)c1	TDP1 cell CPT inconclusive, IL-1B inflam inh -77, TDP1 cell noCPT 16µM
O=C(NCc1ccccc1)C(CCc1ccccc1)n1c(=O)c(-c2cc3ccccc3[nH]2)nc2ccccc21 (centres undefined)	TDP1 cell CPT 13µM, HT1080 IDH1KD tx inconclusive, HT1080-NT tox inconclusive, TDP1 cell noCPT 9.2µM
FC(F)(F)c1cccc(N2CCN(Cc3nnc(-c4ccc5c(c4)OCO5)o3)CC2)c1	TDP1 cell CPT inconclusive, TDP1 cell noCPT 16µM (no result: HT1080 IDH1KD tx, IL-1B inflam inh, HT1080-NT tox)
COc1ccccc1NC(=S)N1CCN(c2ccccc2F)CC1	TDP1 cell CPT inconclusive, TDP1 cell noCPT inconclusive
CC(=O)c1ccc(OCC(C)Oc2ccc(C#N)cc2)cc1 (centres undefined)	TDP1 cell CPT inconclusive, TDP1 cell noCPT 23.1µM
Fc1ccc(-c2nc3c(Cl)cc(C(F)(F)F)cn3c2Cc2cccc(Cl)c2)cc1	none
COC(=O)C1=C[C@@H](C(=O)OC)[C@@H]2C3=C(C(=O)[C@]2(C)NC(=O)c2ccccc2)[C@H](C)n2c(=O)n(-c4ccccc4)c(=O)n2[C@@H]3C1	none
Cc1nc2c(-c3ccc(F)cc3)c(C)nn2c(C)c1CCC(=O)N1CCC(Cc2ccccc2)CC1	TDP1 cell CPT inconclusive, TDP1 cell noCPT 23µM
CC(C)Cc1ccc([C@@H](C)C(=O)NS(C)(=O)=O)cc1	TDP1 cell noCPT inconclusive (no result: HT1080 IDH1KD tx, IL-1B inflam inh, HT1080-NT tox)
CC1(C)CC(=O)c2c(O)cc(OCC(=O)Nc3ccc(S(N)(=O)=O)cc3)cc2O1	TDP1 cell noCPT inconclusive
COc1ccc(-n2c(CCNC(=O)c3ccccc3C(F)(F)F)nnc2SC)cc1	none (no result: HT1080 IDH1KD tx, IL-1B inflam inh, HT1080-NT tox)
Cn1c(SCc2cccc(F)c2)nc2c([nH]c3ccccc32)c1=O	TDP1 cell CPT 7.3µM, TDP1 cell noCPT inconclusive (no result: HT1080 IDH1KD tx, IL-1B inflam inh, HT1080-NT tox)
COc1ccc(CCCNC(=O)C2Cc3c(-c4ccccc4)ccnc3O2)cc1 (centres undefined)	TDP1 cell CPT 6.5µM, HT1080 IDH1KD tx inconclusive, HT1080-NT tox 8.2µM, TDP1 cell noCPT 5.8µM
CN(CC(=O)Nc1cccc(F)c1)C(=O)c1cccc(S(=O)(=O)N2CCN(c3ccccc3)CC2)c1	TDP1 cell CPT inconclusive, IL-1B inflam inh inconclusive, TDP1 cell noCPT inconclusive
Cc1c(C(=O)NCc2ccoc2)oc2ccc3c(c12)C(=O)CC(C)(C)O3	TDP1 cell CPT 15µM, HT1080 IDH1KD tx inconclusive, IL-1B inflam inh -52, TDP1 cell noCPT inconclusive
COc1nc(N)c(C#N)c(-c2ccc(N(C)CCC#N)cc2)c1C#N	TDP1 cell CPT 18µM, IL-1B inflam inh inconclusive, TDP1 cell noCPT 7.3µM
COc1cc(C(=O)Nc2nc(-c3cc(C)ccc3C)c(C)s2)ccc1OCC(=O)Nc1ccc(F)cc1	TDP1 cell CPT inconclusive, TDP1 cell noCPT inconclusive
CN(Cc1nc2ccccc2c(=O)[nH]1)C(=O)c1cccc(S(=O)(=O)N2CCc3ccccc32)c1	TDP1 cell CPT inconclusive, TDP1 cell noCPT inconclusive
CCc1c(C)c(C#N)c2nc3ccccc3n2c1Nc1cccc(C(F)(F)F)c1	TDP1 cell CPT 16.4µM, TDP1 cell noCPT 16.4µM (no result: HT1080 IDH1KD tx, IL-1B inflam inh, HT1080-NT tox)
CCc1noc(C)c1C(=O)N1CCN(c2cccc(C)c2C)CC1	TDP1 cell CPT inconclusive, TDP1 cell noCPT 14.6µM
CCCCCCc1cc2cc(-c3nnc(-c4ccccc4O)o3)c(=O)oc2cc1O	TDP1 cell CPT 8.2µM, TDP1 cell noCPT 7.3µM
Cc1ccc(N/N=C/c2ccc(N3CCOCC3)cc2)cc1C	TDP1 cell CPT 23µM, TDP1 cell noCPT inconclusive
CC(C)NC(=O)c1cc2c(-c3ccc(Cl)cc3)nn(C)c2s1	none
O=C(c1ccc(Br)o1)N1N=C(c2ccc(Cl)cc2)CC1c1ccco1 (centres undefined)	TDP1 cell noCPT inconclusive
O=C1C(N2CCOCC2)=Cc2cccc3cccc1c23	TDP1 cell CPT inconclusive, TDP1 cell noCPT inconclusive
COC(=O)C1(C)CCc2c(ccc3ccccc23)C1=O (centres undefined)	none
Cc1cccc(NNC(=S)Nc2ccccc2)c1	TDP1 cell CPT 4.11µM, TDP1 cell noCPT 2.59µM
CC1CC(C)CN(C(=O)C(C)N(C)CC(=O)Nc2ccc(Cl)cc2)C1 (centres undefined)	TDP1 cell CPT 16.4µM, TDP1 cell noCPT 14.6µM
COc1ccc(C(=O)CC(=O)c2ccccc2)cc1	TDP1 cell noCPT inconclusive
N#Cc1cccc(-c2cc(NCc3cccs3)ncn2)c1	TDP1 cell noCPT inconclusive (no result: HT1080 IDH1KD tx, IL-1B inflam inh, HT1080-NT tox)
COc1ccccc1N1CCN(c2nc3ccccc3nc2C(C#N)C(=O)OC(C)C)CC1 (centres undefined)	TDP1 cell CPT inconclusive, TDP1 cell noCPT 20.6µM
COc1ccc2cc(C(=O)Nc3ccc(S(N)(=O)=O)cc3)sc(=O)c2c1OC	IL-1B inflam inh inconclusive, TDP1 cell noCPT inconclusive
CCOc1ccc(NC(=O)CC2C(=O)N(c3ccccc3)C(=O)N2Cc2cccc(OC)c2)cc1 (centres undefined)	TDP1 cell CPT 10µM, TDP1 cell noCPT 21µM (no result: HT1080 IDH1KD tx, IL-1B inflam inh, HT1080-NT tox)
CCC(=O)C1=C(c2ccc(Cl)cc2)N(C(=O)CC)n2c(C)nnc2S1	TDP1 cell CPT 8.2µM, TDP1 cell noCPT 7.3µM (no result: HT1080 IDH1KD tx, IL-1B inflam inh, HT1080-NT tox)
O=C(O)C1=C[C@@H](C2CCCCC2)C[C@@H](OCCCCO)O1	none
O=C(CCc1ccccc1)c1ccc2c(c1)OCCCO2	none
Cc1ccc(NC(=O)Cn2c(=O)n(Cc3ccc4c(c3)OCO4)c(=O)c3oc4ccccc4c32)cc1C	none (no result: HT1080 IDH1KD tx, IL-1B inflam inh, HT1080-NT tox)
CCc1nc2ccc(C(=O)N(C)CCN(C)C)cn2c1N(C)Cc1cc2ccccc2s1	TDP1 cell CPT inconclusive, HT1080 IDH1KD tx inconclusive, IL-1B inflam inh inconclusive, HT1080-NT tox 16µM, TDP1 cell noCPT inconclusive
COC(=O)c1ccc(N2C(=O)Cc3cc(OC)c(OC)cc3C2c2ccc(F)cc2)cc1 (centres undefined)	TDP1 cell CPT 15µM, TDP1 cell noCPT inconclusive (no result: HT1080 IDH1KD tx, IL-1B inflam inh, HT1080-NT tox)
